Results on 40 molecules are retold here after PubChem BioAssay (Tox21).

SMILES strings stand for the structures. Where “and” joins values, the source holds several entries; their conditions need not be identical. Equal entries are not always repeated. Results filed as inconclusive are left out. Unmarked numbers belong to inactive results. Calls of active or inactive are those of the source. Calls follow the shape of the dose curve; as a rule, active = well fitted cell-killing curve with a large enough effect in the repeat runs; inconclusive = weak or mixed curves, or effect the other way; inactive = flat fitted curve, though single readings scatter.
% is scaled to controls: 0 for no effect and ±100 for the full control effect; potency is read from the fitted curve at half-maximal effect.

A short description of the test: qHTS assay to identify small molecule antagonists of the retinoid acid receptor (RAR) signaling pathway - cell viability counter screen (AID 1159551). Also: nearly all actives have a fitted effect of over 35% in size. The following applies: C3RL4 cells viability, ATP luminescence (CellTiter-Glo), 6 h; series mostly up to 92.4 µM; activity change, negative = cytotoxicity: at the top concentration. The text has this: U.S. Tox21 Program National Center for Advancing Translational Sciences [NCATS] NIH Chemical Genomics Center [NCGC] U.S. Environmental Protection Agency [EPA] National Institutes of Environmental Health Sciences [NIEHS] National Toxicology Program [NTP] U.S. Food and Drug Administration [FDA] Tox21 Assay Overview: All-trans Retinoic acid (atRA) is the potent natural metabolite of retinol and plays an important role in normal embryonic development and maintenance of cellular phenotype in adult animals. atRA is the activating ligand for the retinoic acid receptors (RARs) which form heterodimers with retinoid X receptors (RXRs) on the retinoic acid response element (RARE). Through activation of the RAR/RXRs nuclear receptors, atRA regulates the transcription of a large number of protein-coding genes and regulatory RNAs. Intracellular levels of atRA are controlled by the retinol signaling pathway (RSP) that regulates the biosynthesis and catabolism of atRA to maintain physiological levels. Chemicals that interfere with the RSP can cause abnormal intracellular levels of atRA and therefore are potential developmental toxicants. To assess compounds for the potential adverse effect on embryonic development through interfering with retinol signaling, a cell-based RARE luciferase reporter gene assay was used. C3RL4 cell line (OARSA/CFSAN/FDA, Laurel, MD) was used to screen Tox21 10K compound library for identifying inhibitors of the RSP. Also cytotoxicity was assessed by determining the viability of cells based on the quantitation of ATP.
Tox21 Assay Protocol Summary: C3RL4 cells were seeded at 1,000/well in 4 uL of assay medium into white solid 1,536-well tissue culture plates (Greiner Bio-One North America Inc. Monroe, NC) using a Multidrop Combi (Thermo Scientific, Waltham, MA) dispenser. After incubation at 37 C and 5% CO2 for an overnight, 23 nL of compounds dissolved in DMSO, positive control or DMSO only were transferred by a Pintool station (Kalypsys, San Diego, CA). One ul of 1 uM (final concentration) of Retinol was added right after the compound addition by using a Flying Reagent Dispenser (FRD) (Aurora Discovery, San Diego, CA). After 6 hr incubation at 37 C and 5% CO2, 5 uL of CellTiter-Glo reagent (Promega Corporation, Madison, WI) was added to each assay plate using an FRD. Luminescence was quantified on a ViewLux plate reader (PerkinElmer, Waltham, MA) after 30 min incubation at room temperature.
On the technique in general: Quantitative high-throughput screening tests each substance at several concentrations.
As to `NNCCO`, the “activity change, negative = cytotoxicity” value was -1.41%.
Same read-out and setting: under `COC(=O)C1(O)c2ccccc2-c2ccccc21` stands 3.92%.
As to `C#C[C@]1(O)CC[C@H]2[C@@H]3CCC4=CC(=O)CCC4=C3C=C[C@@]21CC`, the “activity change, negative = cytotoxicity” value is -1.25% [at 42.5 µM].
Consider `OC[P+](CO)(CO)CO`, for which the Potency entry was “inactive”.
With `O=C(O)c1cc(I)cc(I)c1I`, the “activity change, negative = cytotoxicity” value was 5.44%.
Still for that read-out and setting: in the case of `CCC[N+](CCC)(CCC)CCC` it was 4.14%; in that of `Cc1nc(N(C)C)nc(OC(=O)N(C)C)c1C`, 0.575%; in that of `CCCCC1C(=O)NC(=O)N(C2CCCCC2)C1=O` (stereo not given), 2.55% [at 42.5 µM].
Same read-out and setting: under `COC1CC(=C(c2cccs2)c2cccs2)C[N+](C)(C)C1` (stereo not given) stands 2.31% [at 42.5 µM].
Still for that read-out and setting: in the case of `CCOc1cccc(C2(N3CCN(c4ccccc4)CC3)CCC(C)CC2)c1` (stereo not given) it was 1.72%; in that of `CCOP(=S)(S)OCC`, 0.0714%; in that of `CCC(C)(C)O`, -0.916%.
As to `C[C@]12C=CC3=C4CCC(=O)C=C4CC[C@H]3[C@@H]1CC[C@@H]2O`, the Potency entry was “inactive”.
For `CCCC[N+](CCCC)(CCCC)CCCC`, the “activity change, negative = cytotoxicity” value was 0.503%.
Still for that read-out and setting: in the case of `CC(C)(C#N)C(C)(C)C#N` it was 0.0473%.
Consider `CC(C)(C)NCC(O)c1ccccc1Cl` (stereo not given), for which the “activity change, negative = cytotoxicity” value was -1.44% [at 42.5 µM].
`Nc1cc(Cl)cc(C(=O)O)c1Cl`: the Potency entry is “inactive”.
For the molecule `O=C(Cc1ccccc1)OCCc1ccccc1`, the “activity change, negative = cytotoxicity” value was -1.37%.
Turning to `C=CCc1ccccc1O`, the “activity change, negative = cytotoxicity” value was -0.53%.
Consider `FC(F)OC(F)(F)C(F)Cl` (stereo not given), for which the “activity change, negative = cytotoxicity” value was 1.98%.
As to `c1ccc2c(c1)sc1ccccc12`, the Potency entry was “inactive”.
In the case of `CCOP(=O)(O)C(N)=O`, the “activity change, negative = cytotoxicity” value is 0.467%.
With `CCCN(CCC)c1c([N+](=O)[O-])cc(C(C)C)cc1[N+](=O)[O-]`, the Potency result is “inactive”.
Turning to `NP(N)(=O)NC(=O)c1ccc(F)cc1`, the “activity change, negative = cytotoxicity” value is 8.93% [at 42.5 µM].
Still for that read-out and setting: under `CC(C)(C)NCC(O)c1cc(Cl)c(N)c(C(F)(F)F)c1` (stereo not given) stands 0.928% [at 42.5 µM]; under `COc1ccc2c(c1OC)C(=O)O[C@H]2[C@@H]1c2cc3c(cc2CCN1C)OCO3`, 6.38% [at 42.5 µM]; under `C=CC(C)(CCC=C(C)C)OC(=O)c1ccccc1N` (stereo not given), -0.737%.
As to `O=P(OCC(Br)CBr)(OCC(Br)CBr)OCC(Br)CBr` (stereo not given), the Potency entry was “inactive”.
The same measure, in the same setting: under `CCC(C)(C)c1ccc(O)c(C(C)(C)CC)c1` stands 53.9 µM (active) and 30.6 µM (active).
With `O=C1NC(=O)C(=O)C(=O)N1`, the “activity change, negative = cytotoxicity” value was -0.235%.
For `CCOC(=O)C1OC1(C)c1ccccc1` (stereo not given), the Potency entry was “inactive”.
The same measure, in the same setting: under `O=C(CCl)CCl` stands “inactive”.
On to `CCCCCCCCCCCCN(C)C`, for which the “activity change, negative = cytotoxicity” value is -1.01%.
Still for that read-out and setting: in the case of `C=CC(=O)OCC` it was 2.75%.
For the molecule `CN1C[C@H](C(=O)N[C@]2(C)O[C@@]3(O)[C@@H]4CCCN4C(=O)[C@H](Cc4ccccc4)N3C2=O)C=C2c3cccc4[nH]cc(c34)C[C@H]21`, the Potency entry is “inactive”.
Consider `CCCCCCCCP(=O)(O)O`, for which the “activity change, negative = cytotoxicity” value is -1.81%.
Still for that read-out and setting: under `O=C(O)c1ccc(=O)[nH]c1` stands 1.89% [at 42.5 µM]; under `CCCCOC(=O)CCC(=O)OCCCC`, 0.604%; under `CCCCC(CC)CO[N+](=O)[O-]` (stereo not given), -0.922%.
`C[CH2][Hg][S]c1ccccc1C(=O)O`: the Potency is 13.7 µM (active) and 18.8 µM (active).
